High-throughput results as filed in PubChem.
TGFb inhibitor = blocks TGF-b signaling; Potency, µM (top dose mostly 46.1 µM), hits mostly inhibitors; HepG2 CAGA-GFP TGF-b/SMAD3 reporter, GFP fluorescence, 18 h; TGF-beta stimulated, 500 pg/mL final; AID 588855; 410,000 tested, 1.2% active; note: nearly all actives have a fitted effect of over 65% in size
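Per well, imaged GFP fluorescence of HEPG2 CAGA-GFP cells gives the signal; cells get compound, then TGF-beta (500 pg/mL final), 18 h at 37 degrees C; %Activity versus -TGF-beta and +DMSO controls.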
HepG2 viability = kills HepG2 cells in TGF-b inhibitor counter-screen | AID 588856 | HepG2 CAGA-GFP viability, ATP luminescence, 18 h | 410,000 tested, 0.76% active | Potency, µM (highest dose often 46.1 µM), most hits filed as cytotoxic
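HepG2 CAGA-GFP cells (1000/well, DMEM with 1% FBS) received compound, then TGF-beta at 500 pg/mL final, and were incubated 18 hours at 37 degrees C. Viability was read by CellTiter-Glo luminescence. Media-only wells were set as complete cell-killing and DMSO as no toxicity.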
A549 viability = kills or reduces viability of A549 cells in Nrf2 counter-screen. A549 ARE-Fluc cells, CellTiter-Fluor viability, 18-24 h. Potency, µM (highest dose often 46 µM), most hits filed as inhibitors. 390,000 tested, 0.16% active
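A549 ARE-Fluc cells in 5% FBS OPTI-MEM, 5000 cells/well, rested 2 h then exposed to compounds in concentration-response for 18-24 h at 37 °C. Viability by CellTiter-Fluor fluorescence (Ex 405/Em 525) after 30 min; luciferase luminescence (BugLite, 15 min, RT) read afterwards.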
Nrf2 inh = blocks Nrf2 signaling. Potency, µM (top dose mostly 46 µM), actives largely listed as inhibitors. 360,000 tested, 2.1% active. A549 ARE-Fluc reporter, luciferase luminescence, 18-24 h. AID 504444; note: nearly all actives have a fitted effect of over 60% in size
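Nrf2 activity is the BugLite luminescence, read 15 min after reagent at room temperature, following CellTiter-Fluor cytotoxicity readout (30 min, 37C). Compound titrations were applied for 18-24 h to 5000 A549 ARE_Fluc cells/well in 5% FBS OPTI-MEM.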
ATXN2 expr inh = inhibitors of ATXN2 expression | HEK-293 ATXN2-luciferase reporter, luminescence, 24 h | Potency, µM (top dose mostly 57 µM), usual class: inhibitors | 360,000 tested, 0.72% active | AID 1745845; note: nearly all actives have a fitted effect of over 55% in size
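ATXN2-luciferase reporter cells (luciferase flanked by upstream and downstream ATXN2 gene portions) were treated 24 h at 37 °C with compounds at up to 57 uM. SteadyGlo luminescence gave expression; GF-AFC fluorescence gave viability.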
S2 tox = reduces viability in counter-screen for ATXN expression inhibitors | S2 cells (HEK-293 line with an ATXN2-luciferase reporter) viability, CellTiter-Fluor protease fluorescence, 24 h | Potency, µM (top dose mostly 56.7 µM), actives largely listed as cytotoxic | 400,000 tested, 0.49% active | AID 651635; note: nearly all actives have a fitted effect of over 40% in size
Of the large screens only hits and unclear results are named; the others gave an inactive call; ! = not active in a repeat. Hits are enriched below; roughly 3.8% of the tested compounds scored in any of these assays. Calls come from the whole dose curve; as a rule, active = well fitted curve in the direction sought with a large enough effect; inconclusive = small, poorly fitted or top-dose-only effect, or another doubt; inactive = no such curve, though single readings can be large; an effect the other way counts as inactive or inconclusive.

O=C(OCC12CC3CC(CC(C3)C1)C2)c1ccc(NCc2cc(O)ccc2O)cc1	TGFb inhibitor inconclusive, HepG2 viability 11µM, A549 viability inconclusive, Nrf2 inh inconclusive, ATXN2 expr inh 10µM, S2 tox 13µM
CN(C)c1ccc(N=Nc2ccc(S(N)(=O)=O)cc2)cc1	A549 viability inconclusive, Nrf2 inh inconclusive
COc1ccc(CC(N)c2csc(NC(=O)c3cc(C(C)(C)C)nn3Cc3ccccc3)n2)cc1 (stereo unspecified)	TGFb inhibitor inconclusive, HepG2 viability 11µM, ATXN2 expr inh inconclusive (no result: A549 viability, Nrf2 inh)
CCn1c(SCC(=O)Nc2nc3ccc(C)cc3s2)nc2c(c1=O)SC(C)C2 (stereo unspecified)	TGFb inhibitor inconclusive, A549 viability inconclusive, Nrf2 inh 18µM, ATXN2 expr inh inconclusive, S2 tox inconclusive
CCCC[n+]1ccn(C2=C([O-])c3ccccc3C(=O)/C2=N\S(=O)(=O)c2ccc(Cl)cc2)c1	TGFb inhibitor 10µM, HepG2 viability 11µM, ATXN2 expr inh inconclusive, S2 tox inconclusive
CCn1c(CC(=O)Nc2ccccc2F)nnc1SCC(=O)NC1=NCCS1	none (no result: A549 viability, Nrf2 inh, ATXN2 expr inh)
COc1ccc(CNC(=O)CN2C(=O)CSc3ccc(S(=O)(=O)N4CCOCC4)cc32)c(OC)c1	none
OC[C@@H]1CN(Cc2ccc3c(c2)OCO3)C[C@H](n2cnc3c(N4CCN(c5ccccc5)CC4)ncnc32)O1	ATXN2 expr inh inconclusive (no result: A549 viability, Nrf2 inh)
COC1=C2C[C@H](C)C[C@H](OC)[C@@H](O)[C@@H](C)C=C(C)[C@H](OC(N)=O)[C@@H](OC)C=CC=C(C)C(=O)NC(=CC1=O)C2=O	TGFb inhibitor inconclusive, A549 viability inconclusive (no result: ATXN2 expr inh, S2 tox)
C/C=C1\COC(C(=O)NCc2ccncc2)(C(F)(F)F)C=C1C=C1CCCCC1 (stereo unspecified)	TGFb inhibitor 10µM, A549 viability inconclusive, Nrf2 inh inconclusive
COc1cc(F)c(S(=O)(=O)N2CCCN(S(=O)(=O)c3cccc(NC(C)=O)c3)CC2)c(F)c1	Nrf2 inh 16µM (no result: TGFb inhibitor, HepG2 viability, ATXN2 expr inh, S2 tox)
CC(C)n1c(=O)c2oc3ccccc3c2n(CC(=O)Nc2ccccc2Cl)c1=O	Nrf2 inh inconclusive (no result: ATXN2 expr inh, S2 tox)
CSc1ncc(Cl)c(C(=O)Nc2ccc(S(=O)(=O)N3CCC(C)CC3)cc2)n1	TGFb inhibitor inconclusive, Nrf2 inh 20.6µM, S2 tox inconclusive
CCc1cc(-c2cnnn2Cc2ccccc2)ccc1-c1cn(CC(C)C)nn1	TGFb inhibitor inconclusive, ATXN2 expr inh inconclusive, S2 tox inconclusive (no result: A549 viability, Nrf2 inh)
CCOc1ccc(NC(=O)CN(C)C(=O)CCc2ccccc2Cl)cc1OCC	none
C=CCNC1=C2C[C@@H](C)C[C@H](OC)[C@@H](O)[C@@H](C)C=C(C)[C@H](OC(N)=O)[C@@H](OC)C=CC=C(C)C(=O)NC(=CC1=O)C2=O	ATXN2 expr inh 1.1µM (no result: TGFb inhibitor, HepG2 viability, A549 viability, Nrf2 inh, S2 tox)
O=C(c1ccc(S(=O)(=O)NCC2CCCO2)cc1)N1CCN(c2ccccc2F)CC1 (stereo unspecified)	none
COc1ccc(OC)c(NC(=O)CN2CCCN(Cc3ccccc3Cl)S2(=O)=O)c1	TGFb inhibitor inconclusive (no result: ATXN2 expr inh, S2 tox)
CN(CCCC(=O)O)c1ccc(N=Nc2ccc([N+](=O)[O-])cc2)cc1	A549 viability inconclusive, S2 tox 14µM (no result: ATXN2 expr inh)
Cc1cccc2sc(N(CCCN(C)C)C(=O)c3ccc(Cl)s3)nc12	TGFb inhibitor inconclusive, Nrf2 inh inconclusive, ATXN2 expr inh 22µM!, S2 tox inconclusive
CCCc1cc(C(=O)Nc2c(C)nn(Cc3ccc(Cl)c(Cl)c3)c2C)no1	TGFb inhibitor inconclusive, Nrf2 inh 16.4µM, ATXN2 expr inh inconclusive, S2 tox inconclusive
CC(=O)c1ccc(N2CCN(S(=O)(=O)c3ccc4c(c3)NC(=O)CC(=O)N4)CC2)cc1	none
Cc1ccc2nc3n(c(=O)c2c1)-c1cc2ccccc2cc1C(=O)NC3Cc1ccc(O)cc1 (stereo unspecified)	TGFb inhibitor inconclusive, ATXN2 expr inh inconclusive, S2 tox inconclusive (no result: A549 viability, Nrf2 inh)
Cn1cc(C(=O)N2CCc3ccccc32)cn1	Nrf2 inh inconclusive
Cc1cc(C(=O)Nc2ccc(Cl)c(S(=O)(=O)N3CCOCC3)c2)c2ccccc2n1	Nrf2 inh inconclusive (no result: ATXN2 expr inh, S2 tox)
Nc1ccc(Br)c2c1C(=O)c1ccccc1C2=O	TGFb inhibitor inconclusive, A549 viability inconclusive, S2 tox inconclusive
O=C(Nc1ccc(Cc2ccncc2)cc1)c1ccc(S(=O)(=O)N2CCCC2)cc1	Nrf2 inh 16.4µM, ATXN2 expr inh inconclusive
CCc1nc2ccc(C(=O)NCc3ccc4c(c3)OCO4)cn2c1N(CC)Cc1cccc(Br)c1	TGFb inhibitor inconclusive, ATXN2 expr inh inconclusive, S2 tox inconclusive (no result: A549 viability, Nrf2 inh)
Clc1ccc(CSc2nnc(-c3c[nH]c4ccccc34)o2)cc1	TGFb inhibitor 15.8µM, Nrf2 inh inconclusive
CC1(C)C[C@H]2C3=CCC4[C@@]5(C)CC[C@H](O[C@@H]6O[C@H](C(=O)O)[C@@H](O)[C@H](O)[C@H]6O)[C@@](C)(CO)C5CC[C@@]4(C)[C@]3(C)C[C@H](O)[C@@]2(CO)[C@@H](O)[C@@H]1O (stereo partly specified)	none
COc1nc(N)nc(NC(=O)c2cccs2)c1N=O	TGFb inhibitor inconclusive, HepG2 viability 12.6µM, S2 tox inconclusive
Nc1ccc(N2CCCCC2)c(Cl)c1	Nrf2 inh inconclusive
Cc1ccn(CCC(=O)NC2CCCc3c2cnn3-c2cccc(C)c2C)n1 (stereo unspecified)	none
Cc1nc2cc(-c3cccc(F)c3)nn2c(C)c1CCC(=O)NCCc1ccccc1	Nrf2 inh inconclusive
CCOC(=O)C1=C(COC(=O)/C=C/c2cccc(OC)c2OC)NC(=O)NC1C (stereo unspecified)	none
CN(CC(=O)Nc1ccccc1Cl)C(=O)c1cccc(S(=O)(=O)N2CCN(Cc3ccccc3)CC2)c1	TGFb inhibitor inconclusive, Nrf2 inh 15µM
COc1cc2c(C#N)c(N3CCN(c4ccccc4OC)CC3)nc(N)c2c(N)n1	A549 viability inconclusive, Nrf2 inh 16µM
COc1nnc(-c2ccc(N3CCCCC3)c(N)c2)c2ccccc12	Nrf2 inh 21µM
N#Cc1ccc(OCC(O)CN2CCN(c3ncc(C(F)(F)F)cc3Cl)CC2)cc1 (stereo unspecified)	TGFb inhibitor inconclusive, Nrf2 inh 18µM, ATXN2 expr inh inconclusive
Cc1nn(C)cc1CN(C)C(=O)c1nn2c(c1Cl)NC(c1cccs1)CC2C(F)(F)F (stereo unspecified)	Nrf2 inh 16µM
CCCNC(=O)COC(=O)c1ccccc1OCc1ccc(Cl)cc1	none
CCOc1ccc(N(C)S(=O)(=O)c2ccc(C)c(C(=O)NCCc3ccc(OC)cc3)c2)cc1	Nrf2 inh inconclusive
CC(C)CC1C(=O)N(Cc2cn(CCC3OCCO3)nn2)CCS(=O)(=O)N1Cc1ccc(-c2ccc(Cl)c(Cl)c2)cc1 (stereo unspecified)	TGFb inhibitor 11µM, ATXN2 expr inh inconclusive (no result: A549 viability, Nrf2 inh, S2 tox)
CC(C)(C)OC(=O)N1CCC(c2nnc(SCc3ccccc3)o2)CC1	Nrf2 inh 12µM
CN(C(=O)c1cccc(NC(=O)Cc2ccc(NC(=O)C3CCCN(C(=O)CCc4ccccc4)C3)cc2)c1)C1CCC1 (stereo unspecified)	TGFb inhibitor inconclusive, Nrf2 inh 16µM, ATXN2 expr inh inconclusive, S2 tox inconclusive
Cc1cc(OCCn2cc(C(=O)c3cccs3)c3ccccc32)ccc1Cl	none
CN1C(=O)NC2(O)C(=O)c3ccccc3C12O (stereo unspecified)	HepG2 viability 10µM
